According to PubChem BioAssay (NCI):
Compounds without any hit were thinned out: in the full panel of roughly 79,000, 15% have a hit. Activity calls are given as the source filed them. Rule as the data show it: active = growth inhibition above about 70%; inactive = the rest.

Tests used:
[1] = NCI Yeast Anticancer Drug Screen. Data for the rad52 strain (AID 147);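 also: 0% = growth of vehicle-treated control cultures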; details: S. cerevisiae rad52 mutant growth inhibition, hits give high values
Method in brief: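 Screen used a yeast mutant impaired in DNA repair. After compound exposure, growth was measured. Values reflect inhibition compared with vehicle-treated cells.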

[2] = NCI Yeast Anticancer Drug Screen. Data for the wt1 strain (AID 149);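 also: 0% = growth of vehicle-treated wt1 cultures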; details: S. cerevisiae wt1 strain (SPY 50644) growth inhibition, hits give high values
Method in brief: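 Growth inhibition read against vehicle controls after compound exposure of the wt1 yeast strain.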

[3] = NCI Yeast Anticancer Drug Screen. Data for the rad50EPP+ strain (AID 151);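 also: 0% = growth of vehicle-treated control cultures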; details: S. cerevisiae rad50 mutant strain, hits give high values
Method in brief: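 Exposing the rad50EPP+ strain to each compound, growth was compared with vehicle-only cultures to give inhibition.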

[4] = NCI Yeast Anticancer Drug Screen. Data for the mgt1 strain (AID 153); details: S. cerevisiae mgt1 mutant growth inhibition, hits give high values
Method in brief: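 Genetically defined yeast (mgt1) treated with compound; inhibition of growth expressed against vehicle-treated controls.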

[5] = NCI Yeast Anticancer Drug Screen. Data for the rad50 strain (AID 155);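 also: 0% = growth of vehicle-only cultures of the same strain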; details: S. cerevisiae rad50 strain growth inhibition, hits give high values
Method in brief: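 Readout: growth inhibition relative to vehicle-treated cultures. Compound exposure was carried out in a genetically defined yeast strain deficient in DNA damage repair.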

[6] = NCI Yeast Anticancer Drug Screen. Data for the mec2-1 strain (AID 157); details: S. cerevisiae mec2-1 strain, hits give high values
Method in brief: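 Readout is yeast growth inhibition, normalised to vehicle-treated controls, in the mec2-1 strain exposed to compound.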

[7] = NCI Yeast Anticancer Drug Screen. Data for the rad14 strain (AID 159);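 also: 0% = growth of vehicle-treated control cultures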; details: S. cerevisiae rad14 strain growth inhibition, hits give high values
Method in brief: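 Growth inhibition vs vehicle controls; genetically altered yeast strain (DNA damage repair defect) treated with test compounds.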

[8] = NCI Yeast Anticancer Drug Screen. Data for the sgs1 mgt1 strain (AID 161);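 also: 0% = growth of cultures given vehicle only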; details: S. cerevisiae sgs1 mgt1 strain, hits give high values
Method in brief: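 Yeast cells carrying a defined DNA-repair defect were exposed to test compounds. Growth inhibition was measured relative to vehicle-treated controls.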

[9] = NCI Yeast Anticancer Drug Screen. Data for the CLN2oe strain (AID 163);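 also: 0% = growth of vehicle-only control cultures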; details: S. cerevisiae CLN2oe strain, hits give high values
Method in brief: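 Values reflect how much compound exposure reduced yeast growth, referenced to vehicle-exposed cells. Assay organism is a strain with a defined genetic change affecting cell-cycle control.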

[10] = NCI Yeast Anticancer Drug Screen. Data for the cln2 rad14 strain (AID 165);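 also: 0% = growth equal to vehicle treated cultures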; details: S. cerevisiae cln2 rad14 strain, hits give high values
Method in brief: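 Relative to vehicle controls, growth inhibition of compound-treated cln2 rad14 yeast was recorded.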

[11] = NCI Yeast Anticancer Drug Screen. Data for the bub3 strain (AID 167); details: S. cerevisiae bub3 mutant strain, hits give high values
Method in brief: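 Readout: yeast growth inhibition, expressed relative to vehicle-only wells. The test organism is a mutant strain from a panel with lesions in DNA repair or checkpoint genes.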

[12] = NCI Yeast Anticancer Drug Screen. Data for the wt2 strain (AID 169);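 also: 0% = growth of vehicle-treated yeast cultures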; details: S. cerevisiae wt2 strain growth inhibition, hits give high values
Method in brief: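 Values express reduction in yeast growth under compound treatment, referenced to vehicle-treated cells.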

[13] = NCI Yeast Anticancer Drug Screen. Data for the mlh1 strain (AID 171);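 also: 0% = growth of vehicle-treated control cultures of the same strain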; details: S. cerevisiae mlh1 strain growth inhibition, hits give high values
Method in brief: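 Steps: expose the defined-mutant yeast strain to compound; expose a parallel culture to vehicle; measure growth; express compound effect as inhibition relative to the vehicle culture.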

[14] = NCI Yeast Anticancer Drug Screen. Data for the sgs1 strain (AID 173);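 also: 0% = growth of vehicle-only control cultures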; details: S. cerevisiae sgs1 mutant, hits give high values
Method in brief: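 Treat defined-mutant yeast with compound; measure growth; calculate inhibition relative to vehicle-treated cells.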

[15] = NCI Yeast Anticancer Drug Screen. Data for the mlh1 rad18 strain (AID 175); details: S. cerevisiae mlh1 rad18 strain growth inhibition, hits give high values
Method in brief: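 Test agents were incubated with a yeast strain of defined genotype (DNA damage repair defect). Inhibition of growth was derived by comparison with vehicle-exposed cultures.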

[16] = NCI Yeast Anticancer Drug Screen. Data for the rad18 strain (AID 177); details: S. cerevisiae rad18 mutant growth inhibition, hits give high values
Method in brief: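 A genetically defined yeast mutant impaired in DNA damage repair was treated with test compounds, then its growth was measured against cultures receiving vehicle alone.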

[17] = at 5.0 µM (retest, dose inferred, filed as 0.5)
[18] = at 50.0 µM (retest, dose inferred, filed as 5.0)

Measured: growth inhibition

O=C(COc1ccc(Cl)cc1Cl)NO
active: [3]; at 100.0 µM 79% | [5]; at 50.0 µM 96.5% | [5]; at 100.0 µM 77% | [6]; at 50.0 µM 98.4% | [6]; at 100.0 µM 98% | [7]; at 100.0 µM 98% | [11]; at 50.0 µM 88% | [11]; at 100.0 µM 74% | [14]; at 100.0 µM 98%
inactive: [1]; at 1.2 µM -5% | [1]; at 3.7 µM 0% | [1]; at 11.0 µM 8% | [1]; at 33.0 µM 28% | [1]; at 100.0 µM 69% | [2]; at 1.2 µM -6% | [2]; at 3.7 µM -7% | [2]; at 11.0 µM -10% | [2]; at 33.0 µM -1% | [2]; at 100.0 µM 66% | [3]; at 1.2 µM -5% | [3]; at 3.7 µM 0% | [3]; at 11.0 µM 12% | [3]; at 33.0 µM 35% | [4]; at 1.2 µM -5% | [4]; at 3.7 µM -5% | [4]; at 11.0 µM -5% | [4]; at 33.0 µM 4% | [4]; at 100.0 µM 58% | [5]; at 1.2 µM -4% | [5]; at 3.7 µM -4% | [5]; [17] -138% | [5]; at 11.0 µM 10% | [5]; at 33.0 µM 50% | [5]; [18] 46% | [6]; at 1.2 µM 1% | [6]; at 3.7 µM -1% | [6]; [17] -46% | [6]; at 11.0 µM 11% | [6]; at 33.0 µM 43% | [6]; [18] -14% | [7]; at 1.2 µM -1% | [7]; at 3.7 µM 3% | [7]; at 11.0 µM 7% | [7]; at 33.0 µM 46% | [8]; [17] -58% | [8]; [18] 15% | [8]; at 50.0 µM 59.1% | [9]; at 1.2 µM -3% | [9]; at 3.7 µM -2% | [9]; at 11.0 µM 1% | [9]; at 33.0 µM 14% | [9]; at 100.0 µM 63% | [10]; [17] -60% | [10]; [18] -22% | [10]; at 50.0 µM 30.5% | [11]; at 1.2 µM -9% | [11]; at 3.7 µM -9% | [11]; [17] -67% | [11]; at 11.0 µM 2% | [11]; at 33.0 µM 24% | [11]; [18] 10% | [12]; at 1.2 µM -3% | [12]; at 3.7 µM -2% | [12]; at 11.0 µM -4% | [12]; at 33.0 µM -1% | [12]; at 100.0 µM 50% | [13]; at 1.2 µM 5% | [13]; at 3.7 µM -9% | [13]; at 11.0 µM -2% | [13]; at 33.0 µM 9% | [13]; at 100.0 µM 65% | [14]; at 1.2 µM -3% | [14]; at 3.7 µM 1% | [14]; at 11.0 µM 3% | [14]; at 33.0 µM 48% | [15]; [17] -118% | [15]; [18] -32% | [15]; at 50.0 µM 67.1% | [16]; at 1.2 µM -3% | [16]; at 3.7 µM 4% | [16]; at 11.0 µM 9% | [16]; at 33.0 µM 19% | [16]; at 100.0 µM 66%

Nc1nnc(N)n1-n1c(N)nnc1N
active: [5]; [18] 92% | [8]; [18] 89% | [15]; [18] 96%
inactive: [1]; at 1.2 µM -2% | [1]; at 3.7 µM -2% | [1]; at 11.0 µM -1% | [1]; at 33.0 µM 0% | [1]; at 100.0 µM 10% | [2]; at 1.2 µM -1% | [2]; at 3.7 µM 2% | [2]; at 11.0 µM -2% | [2]; at 33.0 µM -2% | [2]; at 100.0 µM 2% | [3]; at 1.2 µM 1% | [3]; at 3.7 µM 0% | [3]; at 11.0 µM -5% | [3]; at 33.0 µM -14% | [3]; at 100.0 µM -16% | [4]; at 1.2 µM -3% | [4]; at 3.7 µM -4% | [4]; at 11.0 µM -4% | [4]; at 33.0 µM -2% | [4]; at 100.0 µM 1% | [5]; at 1.2 µM -3% | [5]; at 3.7 µM -1% | [5]; [17] -8% | [5]; at 11.0 µM -3% | [5]; at 33.0 µM 1% | [5]; at 50.0 µM 56.1% | [5]; at 100.0 µM 9% | [6]; at 1.2 µM 1% | [6]; at 3.7 µM 3% | [6]; [17] -22% | [6]; at 11.0 µM 4% | [6]; at 33.0 µM 4% | [6]; [18] 36% | [6]; at 50.0 µM 11.8% | [6]; at 100.0 µM 2% | [7]; at 1.2 µM -3% | [7]; at 3.7 µM -3% | [7]; at 11.0 µM -4% | [7]; at 33.0 µM -6% | [7]; at 100.0 µM 0% | [8]; [17] 2% | [8]; at 50.0 µM 27.9% | [9]; at 1.2 µM -3% | [9]; at 3.7 µM -14% | [9]; at 11.0 µM -8% | [9]; at 33.0 µM -6% | [9]; at 100.0 µM -4% | [10]; [17] -2% | [10]; [18] 31% | [10]; at 50.0 µM -13.2% | [11]; at 1.2 µM -1% | [11]; at 3.7 µM -1% | [11]; [17] -18% | [11]; at 11.0 µM 2% | [11]; at 33.0 µM 3% | [11]; [18] 57% | [11]; at 50.0 µM 1.05% | [11]; at 100.0 µM 0% | [12]; at 1.2 µM -1% | [12]; at 3.7 µM -1% | [12]; at 11.0 µM -5% | [12]; at 33.0 µM -2% | [12]; at 100.0 µM 1% | [13]; at 1.2 µM 0% | [13]; at 3.7 µM 0% | [13]; at 11.0 µM 0% | [13]; at 33.0 µM -1% | [13]; at 100.0 µM 2% | [14]; at 1.2 µM 0% | [14]; at 3.7 µM -1% | [14]; at 11.0 µM -1% | [14]; at 33.0 µM -1% | [14]; at 100.0 µM 4% | [15]; [17] 49% | [15]; at 50.0 µM 19.1% | [16]; at 1.2 µM 0% | [16]; at 3.7 µM -4% | [16]; at 11.0 µM -5% | [16]; at 33.0 µM -4% | [16]; at 100.0 µM 9%
